The list is not random: actives were taken first. Their share in the collection is about 8.8%.
KB-V1 MDR tox = kills drug-selected multidrug resistant KB-V1 cells | 400,000 compounds, 3.4% hits | Potency, µM (highest dose often 46.1 µM), actives largely listed as cytotoxic | KB-V1 MDR cells viability, CellTiter-Glo, 72 h; also: nearly all actives have a fitted effect of over 60% in size
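Luminescent ATP read-out (CellTiter-Glo, 10 min) measures survival of drug-selected KB-V1 MDR cells after 72 h, 37 degrees C compound exposure. Medium: phenol-red-free DMEM, 10% FBS. Values from fitted concentration-response curves.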
IL-1B inflam inh = inflammasome signaling inhibition, IL-1 beta readout; THP-1 LPS/ATP IL-1B secretion, AlphaLISA, 16 h; hits give low values; activity change, % at 57.5 µM; 360,000 compounds, 4.7% hits; in the data active = activity change below about -50%; inconclusive = mostly about -30% to -49%
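Secreted IL-1B measured by AlphaLISA bead assay after 16 h compound exposure of THP-1 cells; compounds (final up to 57.5 uM) added 1 h before LPS (250 ng/mL) and ATP (1.25 mM) stimulation; lower signal means less secretion.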
KB-3-1 tox = KB-3-1 parental cell cytotoxicity. Potency, µM (series often up to 46.1 µM), actives largely listed as cytotoxic. AID 1347075. 400,000 compounds, 1.4% hits. KB-3-1 viability, CellTiter-Glo ATP luminescence, 72 h; also: nearly all actives have a fitted effect of over 60% in size
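Using CellTiter-Glo luminescence, growth of non-resistant KB-3-1 adenocarcinoma cells is assessed 72 h after pin-tool compound addition at 37 °C. Normalized responses across the concentration series yield fitted curves.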
HT1080-NT tox = kills 2HG-producing HT-1080-NT fibrosarcoma cells | Potency, µM (highest dose often 46.1 µM), hits mostly cytotoxic | AID 686970 | HT-1080-NT fibrosarcoma viability, CellTiter-Glo ATP luminescence, 48 h | 360,000 compounds, 1.6% hits;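 also: NT is the 2HG producing partner of a matched IDH1 knockdown line; nearly all actives have a fitted effect of over 55% in size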
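HT-1080-NT fibrosarcoma cells (2HG-overproducing), 750 cells/well in RPMI with 5% FBS, dosed after 2 h and incubated 48 h at 37C. CellTiter-Glo luminescence normalized to DMSO and no-cell wells; concentration-response curves fitted and classed.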
HT1080 IDH1KD tx = toxicity to HT-1080 IDH1 knockdown cells (counter line) | 360,000 compounds, 2% hits | AID 686971 | HT-1080 IDH1 knockdown viability, ATP luminescence, 48 h | Potency, µM (doses to about 46.1 µM), most hits filed as cytotoxic
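% activity derives from luminescence (CellTiter-Glo), normalised to DMSO and no-cell wells. HT-1080-IDH1KD cells, 750/well, had 48 h compound exposure at 37 °C.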
Hits are given with their value. Unless noted, calls follow the shape of the dose curve; as a rule, active = well fitted curve in the direction sought with a large enough effect; inconclusive = small, poorly fitted or top-dose-only effect, or another doubt; inactive = no such curve, though single readings can be large; an effect the other way counts as inactive or inconclusive.

How did CN(C)c1nc(NS(=O)(=O)c2ccc(Cl)cc2)nc(N(C)C)n1 do in these assays?
KB-V1 MDR tox: 13µM; IL-1B inflam inh: inactive; KB-3-1 tox: inactive; HT1080-NT tox: inactive; HT1080 IDH1KD tx: inactive

How did CCc1ccc(N2CC(O)(c3cccs3)[N+]3=C2SCCC3)cc1 (configuration not stated) do in these assays?
KB-V1 MDR tox: inconclusive; IL-1B inflam inh: -153; KB-3-1 tox: inactive; HT1080-NT tox: inactive; HT1080 IDH1KD tx: inconclusive

How did COc1ccc(OC)c(C2CC(=O)Nc3c2c(=O)[nH]c2ncnn32)c1 (configuration not stated) do in these assays?
KB-V1 MDR tox: inactive; IL-1B inflam inh: inactive; KB-3-1 tox: inactive; HT1080-NT tox: inactive; HT1080 IDH1KD tx: inactive

How did COc1cc2c(cc1OC)C(COc1ccc(F)cc1)N(C(=O)Cc1ccc(F)cc1)CC2 (configuration not stated) do in these assays?
KB-V1 MDR tox: inactive; KB-3-1 tox: inconclusive

How did CC1CCCN(CCOCCOc2ccc(Cl)cc2Br)C1 (configuration not stated) do in these assays?
KB-V1 MDR tox: 16µM; IL-1B inflam inh: inconclusive; KB-3-1 tox: inconclusive; HT1080-NT tox: 22µM; HT1080 IDH1KD tx: 11µM

How did COc1ccc(C(=O)Nc2ccccc2C(=O)N/N=C/c2ccco2)cc1 do in these assays?
KB-V1 MDR tox: inactive; IL-1B inflam inh: inactive; KB-3-1 tox: inactive; HT1080-NT tox: 9.2µM; HT1080 IDH1KD tx: inconclusive

How did CCOC(=O)c1c(C)[nH]c(C)c1S(=O)(=O)N(C)CC(=O)Nc1cc(Cl)ccc1C do in these assays?
KB-V1 MDR tox: inactive; KB-3-1 tox: inactive

How did Cc1cc(C(=O)NCc2ccco2)c2ccccc2n1 do in these assays?
KB-V1 MDR tox: inactive; IL-1B inflam inh: inactive; KB-3-1 tox: inactive; HT1080-NT tox: inactive; HT1080 IDH1KD tx: inactive

How did CC1CCc2[nH]c3ccc(C(=O)N(C)CC(=O)Nc4ccccc4Br)cc3c2C1 (configuration not stated) do in these assays?
KB-V1 MDR tox: inactive; IL-1B inflam inh: -74.4; KB-3-1 tox: inactive; HT1080-NT tox: inactive; HT1080 IDH1KD tx: inconclusive

How did COc1ccc(OC)c(N2CC(O)(c3ccccc3)[N+]3=C2SCCC3)c1 (configuration not stated) do in these assays?
KB-V1 MDR tox: inactive; IL-1B inflam inh: -51; KB-3-1 tox: inactive; HT1080-NT tox: inactive; HT1080 IDH1KD tx: inactive

What do the screens show for `O=C(CN1CCNC(=O)C1)NCCc1ccc(Cl)cc1Cl`?
KB-V1 MDR tox: inactive; IL-1B inflam inh: inactive; KB-3-1 tox: inactive; HT1080-NT tox: inactive; HT1080 IDH1KD tx: inactive

Results for CCOC(=O)c1c(-c2ccc(F)cc2)csc1NC(=O)CCN1C(=O)c2ccccc2C1=O ?
KB-V1 MDR tox: inconclusive; IL-1B inflam inh: inactive; KB-3-1 tox: inactive; HT1080-NT tox: inactive; HT1080 IDH1KD tx: inactive

What do the screens show for `Cn1ncc(Oc2ccc([N+](=O)[O-])cc2)c(Cl)c1=O`?
KB-V1 MDR tox: inactive; KB-3-1 tox: inactive; HT1080-NT tox: inactive; HT1080 IDH1KD tx: inactive

Results for COc1ccc(CC(=O)Nc2cc(S(=O)(=O)N3CCCCC3)ccc2OC(C)C)cc1OC ?
KB-V1 MDR tox: inactive; IL-1B inflam inh: inactive; KB-3-1 tox: inactive; HT1080-NT tox: inactive; HT1080 IDH1KD tx: inactive

What do the screens show for `Cc1cccc(C(=O)NCCC(=O)Nc2ccc(C)c(F)c2)c1`?
KB-V1 MDR tox: inconclusive; IL-1B inflam inh: inactive; KB-3-1 tox: inactive; HT1080-NT tox: inactive; HT1080 IDH1KD tx: inactive

How did CN(CC(=O)Nc1cccc(F)c1)CC(=O)NC(c1ccccc1)c1ccccc1 do in these assays?
KB-V1 MDR tox: inactive; IL-1B inflam inh: inactive; KB-3-1 tox: inactive; HT1080-NT tox: inactive; HT1080 IDH1KD tx: inactive

Results for Cc1cc2c(=O)n(Cc3ccco3)c(SCC(=O)N3CCCc4ccccc43)nc2s1 ?
KB-V1 MDR tox: inconclusive; IL-1B inflam inh: -67; KB-3-1 tox: inactive; HT1080-NT tox: inconclusive; HT1080 IDH1KD tx: inactive

How did COc1ccc(-c2oc3ncnc(NCCCN(C)C)c3c2-c2ccc(OC)cc2)cc1 do in these assays?
KB-V1 MDR tox: inactive; IL-1B inflam inh: -64; KB-3-1 tox: inconclusive; HT1080-NT tox: inconclusive; HT1080 IDH1KD tx: inconclusive

How did O=[N+]([O-])c1ccc(N2CCCC2)cc1NC1CC1 do in these assays?
KB-V1 MDR tox: 21µM; IL-1B inflam inh: inactive; KB-3-1 tox: inactive; HT1080-NT tox: inactive; HT1080 IDH1KD tx: inactive
